The panel holds about 83,000 compounds, 20% with a hit somewhere; the sample as a whole holds those more often.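 A percent growth of 40 corresponds to 60% growth inhibition; 0 means no net growth; -100 means all cells died. Active threshold: below 10.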 The source made the active and inactive calls.
Columns and labels:
Test in all cases: NCI-60 one-dose screen, 48 h (100 = growth as untreated, 0 = no growth, -100 = all killed)
Details in all cases: 10 µM unless noted
[1] = system: SK-MEL-2 melanoma
[2] = system: EKVX NSCLC
[3] = system: SN12C renal
[4] = system: UO-31 renal
[5] = system: TK-10 renal
[6] = system: ACHN renal
[7] = system: CAKI-1 renal
[8] = system: A498 renal
[9] = system: CCRF-CEM leukemia
[10] = system: SR leukemia
[11] = system: RPMI-8226 leukemia
[12] = system: OVCAR-8 ovarian
[13] = system: OVCAR-5 ovarian
[14] = system: OVCAR-4 ovarian
[15] = system: SK-OV-3 ovarian
[16] = system: IGROV1 ovarian
[17] = system: OVCAR-3 ovarian
[18] = system: HS 578T breast
[19] = system: NCI/ADR-RES ovarian
[20] = system: MOLT-4 leukemia

Measured: growth

CC1CN(CCO)CC(C)O1 (centres undefined)
inactive: [1] 133% | [2] 102% | [3] 93.8% | [4] 90.7% | [5] 106% | [6] 107% | [7] 93.5% | [8] 114% | [9] 100% | [10] 103% | [11] 111% | [12] 107% | [13] 93.1% | [14] 99.7% | [15] 96.9% | [16] 103% | [17] 106% | [18] 74.4% | [19] 106%

Cc1nc(C)c(C(=O)O)cc1C(=O)O
inactive: [1] 114% | [2] 102% | [3] 125% | [4] 97.2% | [5] 112% | [6] 104% | [7] 100% | [8] 89.3% | [9] 103% | [20] 103% | [11] 106% | [12] 115% | [13] 97.5% | [14] 122% | [15] 104% | [16] 124% | [18] 124% | [19] 107%

O=[N+]([O-])c1ccc(-c2nc(N(CCO)CCO)c3ccccc3n2)o1
active: [1] -62.7% | [2] -32.4% | [3] 4.44% | [4] -40.6% | [5] -14.1% | [6] -14.5% | [7] -28.2% | [8] -77.1% | [11] 4.26% | [12] 1.65% | [13] -5.6% | [14] -25.7% | [15] -4.36% | [17] -34.3% | [18] -41.8% | [19] 5.04%
inactive: [9] 21.1% | [20] 12.5%

CCCCN(C(=O)CC)c1ccccc1
active: [9] -8.28%
inactive: [1] 108% | [2] 97% | [3] 99.3% | [4] 86.7% | [5] 97.2% | [6] 103% | [7] 101% | [8] 83.3% | [11] 85.1% | [12] 101% | [13] 105% | [14] 105% | [15] 114% | [16] 102% | [17] 111% | [18] 99.4% | [19] 110%

CC(=O)N(CCCCCCN(C(C)=O)C(C)=O)C(C)=O
inactive: [1] 117% [100 µM] | [2] 106% [100 µM] | [3] 103% [100 µM] | [4] 98.1% [100 µM] | [5] 116% [100 µM] | [6] 104% [100 µM] | [7] 98.7% [100 µM] | [8] 108% [100 µM] | [9] 103% [100 µM] | [20] 113% [100 µM] | [11] 107% [100 µM] | [12] 107% [100 µM] | [13] 110% [100 µM] | [14] 101% [100 µM] | [15] 114% [100 µM] | [17] 113% [100 µM] | [18] 105% [100 µM] | [19] 105% [100 µM]

C1CCc2onc(-c3noc4c3CCCCC4)c2CC1
inactive: [1] 120% | [2] 106% | [3] 95.6% | [4] 91.1% | [5] 108% | [6] 113% | [7] 95.6% | [8] 146% | [9] 99.3% | [11] 111% | [12] 109% | [13] 103% | [14] 109% | [15] 106% | [16] 115% | [17] 127% | [18] 115% | [19] 115%

Nc1c(Br)cc(O)c2c1C(=O)c1ccccc1C2=O
inactive: [1] 55.4% | [2] 96.6% | [3] 80.9% | [4] 85.1% | [5] 91.1% | [6] 97.1% | [7] 83.8% | [8] 76.4% | [9] 56.5% | [20] 50.1% | [11] 84% | [12] 55.6% | [13] 112% | [14] 87.4% | [15] 109% | [16] 56.3% | [17] 96.2% | [18] 88.8% | [19] 89.6%

COC(=O)C1(CC(C)=O)NC(=S)NC(=O)C1C#N (centres undefined)
inactive: [1] 119% | [2] 96.4% | [3] 101% | [4] 92.2% | [5] 103% | [6] 109% | [7] 94.6% | [8] 147% | [9] 101% | [20] 108% | [11] 114% | [12] 112% | [13] 107% | [14] 117% | [15] 117% | [17] 122% | [18] 96.1% | [19] 103%

O=c1cc(Cl)nc2ccccn12
inactive: [1] 110% | [2] 102% | [3] 102% | [4] 84% | [5] 105% | [6] 110% | [7] 96.1% | [8] 103% | [9] 119% | [20] 106% | [11] 114% | [12] 110% | [13] 101% | [14] 120% | [15] 110% | [17] 100% | [18] 104% | [19] 104%
